In PubChem BioAssay (NCATS):
Records with an inconclusive call do not appear. The source made the active and inactive calls. Calls come from the whole dose curve; as a rule, active = well fitted cell-killing curve with a large enough effect; inconclusive = small, poorly fitted or top-dose-only effect; inactive = flat fitted curve, though single readings scatter. Starred links: 1 amine or outer side, 2 acyl side, 3 side chain; linkers in the order of their positions; H or OH if unused. Positions of bridges follow the written chain, without caps; N, C: chain ends. Non-standard residues stand in square brackets, D forms with d. Residues, ends and D or L forms follow the SMILES beside them. ξ: configuration not given here. *: point of attachment. X3 = C[C@@H](Oc1ccc([C@H](N[*:1])C(=O)[*:2])cc1)[C@]1(/C=C\C(=O)[*:3])CO1; d(aIle) = CC[C@H](C)[C@@H](N)C(=O)O; X2 = CC(C)[C@@H](O)C(C)C(=O)*; ξNMeF = CNC(Cc1ccccc1)C(=O)O; ξT = CC(O)C(N)C(=O)O; ξS = NC(CO)C(=O)O

Assay: SW1088 Cancer Cell Toxicity qHTS against the NCATS CANVASS Library (AID 1347350); note: nearly all actives have a fitted effect of over 75% in size
Conditions: SW1088 viability, CellTiter-Glo luminescence, 72 h; series mostly up to 38.3 µM; activity change, negative = cytotoxicity: at the top concentration
From the text: Natural products and their derivatives continue to be wellsprings of nascent therapeutic potential. However, many laboratories have limited resources for biological evaluation, leaving their previously isolated or synthesized compounds largely or completely untested. To address this issue, the Canvass library of natural products was assembled (https://tripod.nih.gov/canvass), in collaboration with academic and industry researchers, for quantitative high-throughput screening (qHTS) across a diverse set of cell-based and biochemical assays. The pure (>85% purity by liquid chromatography/mass spectrometry [LC/MS]) Canvass library of 346 natural products were submitted by 45 academic laboratories and companies around the world. We collected pure natural products to circumvent deconvolution and structure elucidation due to time and resource limitations. The library was formatted into 1536-well plates and evaluated in 50 qHTS (in an 11-pnt concentration series) bioassays with broad scope of disease-relevant mechanisms. The resulting data set from 50 different assays was then systematically analyzed to identify overall trends and specific natural products with interesting biological activities. Reported herein are the results of each individual qHTS and their corresponding assay protocol. National Center for Advancing Translational Sciences (NCATS), Rockville, MD National Institute of Health (NIH), Bethesda, Maryland
Cancer Cell Toxicity protocol for cell lines COV-362, OV-KATE, OV-SAHO, UWB1.289, UWB1.289-WTBRCA1, HEK-293, HPAF-II, Panc-1005, SW1088, or U-118MG. 1. In a 1536 well, white solid bottom tissue culture plates (Corning 7494), corresponding cells (COV-362, OV-KATE, OV-SAHO, UWB1.289, UWB1.289-WTBRCA1, HEK-293, HPAF-II, Panc-1005, SW1088, or U-118MG) were dispensed in each well at a final concentration of 1000 cells / well (6uL volume) using the Multidrop Combi (Thermo Fisher Scientific) dispenser. 2. The plates were incubated for 4 hours at 37 degrees C/5% CO2/95% Rh. 3. Compounds were pin transferred (~23nL volume) via Wako Pin-tool (Wako Automation, Richmond VA) equipped with a 1536 pin head. The assay plates were treated with compounds in an 11-pnt concentration series with a final concentration range of […] to 85uM. 4. Bortezomib was used as a single dose control (0.5mM column 4, rows 1 - 32) at a final concentration of 1.9uM and as a 16pnt titration (1mM; 1:2 dilution; 16-points; n = 2; column 3, rows 1 - 32) with final concentration range of 0.1nM - 3.8uM. 5. The assay plates were incubated for 72 hours at 37 degrees C/5% CO2/95% Rh. 6. 3uL CellTiter-Glo detection reagent was then added to the plates (columns 2 - 48, rows 1 - 32) and incubated at room temperature for additional 15min. 7. Luminescence signal was acquired via the ViewLux plate reader (PerkinElmer) using a clear filter, 2 second exposure and 2x binning settings.
% is set by controls: 0 for no effect and ±100 for the full control effect; potency is the fitted concentration of half-maximal effect.

Structure (SMILES) | activity change, negative = cytotoxicity | Potency | outcome
C=C[C@]12C=CCN3CC[C@@]4(c5ccccc5NC(=O)[C@@H]4C1)[C@@H]32 | -3.89% (inactive) | – | –
CO[C@H]([C@@H](C)[C@H]1O[C@]1(C)C[C@H](C)/C=C/C=C(\C)[C@H]1O[C@@H](CC(=O)O)CC[C@@H]1C)[C@@H](C)O | -22.4% (inactive) | – | –
CC[C@H](C)[C@H]1NC(=O)[C@@H](NC(=O)C(C)[C@H](O)C(C)C)[C@@H](C)OC(=O)C2COC(=O)CNC(=O)/C=C\[C@]3(CO3)[C@@H](C)Oc3ccc(cc3)[C@H](NC1=O)C(=O)N(C)C(Cc1ccccc1)C(=O)NC(C(C)O)C(=O)N2 (stereo not given in full) (X2-T[d(aIle)][X3][ξNMeF][ξT][ξS]; ester 1-C; linker 3-6 via G) | -12.5% [at 22.9 µM] (inactive) | – | –
C/C=C/[C@@H]1[C@H]2C[C@@H](C)CC[C@@H]2C(C)=C[C@H]1C(=O)c1c(O)c(-c2ccc(O)cc2)c[nH]c1=O | – | 6.68 µM (active) | –
CCCC[C@@H]1CC[C@H]2CCCC(CCCO)N12 (stereo not given in full) | 2.19% (inactive) | – | –
CCCCC1CC[C@H]2CCCC(CCC)N12 (stereo not given in full) | 1.91% (inactive) | – | –
C/C=C1/CN2C3CC1C1=CCC(=O)N4c5ccccc5[C@@]3(C[C@@H]2C2=C[C@H]3C5CC6N(CC[C@@]67c6ccccc6N(C2=O)[C@@H]37)C/C5=C/C)[C@H]14 (stereo not given in full) | – | 14.9 µM (active) | –
CCCC[C@@H](C)/C=C1/CN2CCC[C@H]2[C@@](C)(O)[C@@H]1O | -10.5% (inactive) | – | –
C=C(C)[C@H]1C(=O)c2c3c(cc4c5c(n1c24)[C@@]1(C)[C@@H](CC[C@H]2[C@](C)(/C=C/C=C(\C)C(=O)O)[C@@H](O)CC[C@@]21C)C5)C1=CC(C)(C)OC(C)(C)[C@H]1[C@@H]3O | – | 5.95 µM (active) | –
C/C=C(\C)C(=O)O[C@@H]1[C@@H](O)[C@@H]2O[C@H]3[C@H](O[C@@H](CCCCC)CCCCCCC(=O)CCC(=O)OC[C@@H](O2)[C@H]1OC(=O)/C=C/c1ccccc1)O[C@H](C)[C@H](OC(C)=O)[C@@H]3O | – | 14.9 µM (active) | –
C1=C2CCCN[C@H]2C2CC1[C@H]1CCCCN1C2 (stereo not given in full) | -7.87% (inactive) | – | –
C[C@]12CC(O)C3[C@@H](CCC4C[C@@H](O)CC[C@@]43CO)[C@@]1(O)CC[C@@H]2C1=CC(=O)OC1 (stereo not given in full) | -14.4% (inactive) | – | –
O[C@H]1C=C[C@@]23CCN(Cc4cc5c(cc42)OCO5)[C@@H]3C1 | -6.21% (inactive) | – | –
C=CC(C)(C)[C@@]12C[C@H]3C(=O)N/C(=C\c4cnc[nH]4)C(=O)N3[C@@H]1Nc1ccccc12 | -9.59% (inactive) | – | –
C/C=C1/CN2CC[C@]34C(=C(C(=O)OC)[C@H]1C[C@H]23)Nc1ccccc14 | -13.1% (inactive) | – | –
CC[C@@H]1CN2CCC3(Nc4cccc(OC)c4C3=O)[C@@H]2C[C@@H]1/C(=C\OC)C(=O)OC (stereo not given in full) | -20.6% (inactive) | – | –
c1ccc2nc3c(cc2c1)[nH]c1ccccc13 | -15.7% (inactive) | – | –
CO[C@@]12c3c(C)cc(O)c4c(=O)occ(c34)C(=O)[C@@H]1[C@]13COC(=O)c4c(O)cc(C)c(c41)C(=O)[C@H]2[C@@H]3OC(C)=O | – | 18.8 µM (active) | –
CO[C@@H](/C=C/CC/C=C/C(=O)O)[C@@H](O)[C@H](C)/C=C(\C)[C@H](O)[C@H](C)C(=O)CCCC1CC(=O)NC(=O)C1 | – | – | inactive
C=CC(C)(C)[C@@]12C[C@H]3C(=O)N/C(=C/c4cnc[nH]4)C(=O)N3[C@@H]1Nc1ccccc12 | -2.66% (inactive) | – | –
CC(C)CC1C(=O)O[C@H](C(C)C)C(=O)N(C)C(CC(C)C)C(=O)O[C@@H](C(C)C)C(=O)N(C)C(CC(C)C)C(=O)O[C@H](C(C)C)C(=O)N(C)C(CC(C)C)C(=O)O[C@@H](C(C)C)C(=O)N1C (stereo not given in full) | – | 5.95 µM (active) | –
CC[C@]12C=CCN3CC[C@]4(C(=C(C(=O)OC)C1)Nc1ccccc14)[C@@H]32 | 3.95% (inactive) | – | –
C[N+](C)(C)CCc1c[nH]c2ccccc12 | 3.5% (inactive) | – | –
COC1C(O)C(C)OC(OC2C(Oc3cccc4c(O)c5c(=O)oc6ccc(C)c7c(=O)oc(c34)c5c67)OC(C)C(O)C2O)C1O (stereo not given) | -9.39% (inactive) | – | –
COC1=C(C2=C(OC)C(=O)c3cc4c(c(O)c3C2=O)C(=O)O[C@H](C)C4)C(=O)c2c(cc3c(c2O)C(=O)O[C@H](C)C3)C1=O | – | 3.14 µM (active) | –
